Only some compounds are listed: those with a hit (about 4.5% of all), similar ones and a draw of the others.
PfHsp40 rescue: restores yeast growth despite PfHsp40 toxicity | S. cerevisiae expressing PfHsp40, growth rescue, ATP luminescence | AID 504582 | growth rescue, % at 12.5 µM | hit rate 0.68% among 340,000; in the data active = growth rescue above about 28%, passing the limit was not always enough;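 note: yeast W303a lacking pdr1 and pdr3 grown in galactose medium; growth measured after three days at 30 °C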
Mtb FBA inh: inhibitors of M. tuberculosis fructose-bisphosphate aldolase | P9WQA3 | purified M. tuberculosis FBA, fluorescence read-out | inhibition, % at 1 µM | hit rate 2.3% among 360,000 | AID 588726
Target sequence (P9WQA3 whole entry, looked up): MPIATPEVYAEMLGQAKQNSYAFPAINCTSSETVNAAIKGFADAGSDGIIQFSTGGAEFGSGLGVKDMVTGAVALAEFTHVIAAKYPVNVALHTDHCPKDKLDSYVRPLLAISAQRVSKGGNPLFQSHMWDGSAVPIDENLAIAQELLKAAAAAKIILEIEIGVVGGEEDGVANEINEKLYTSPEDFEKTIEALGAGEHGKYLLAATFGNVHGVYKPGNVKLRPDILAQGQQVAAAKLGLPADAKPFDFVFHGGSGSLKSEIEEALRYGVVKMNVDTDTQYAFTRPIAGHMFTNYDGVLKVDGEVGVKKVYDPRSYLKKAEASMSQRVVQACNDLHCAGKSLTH
PrP UTR inh: inhibition of PrP 5' UTR reporter expression; cell-based PrP 5' UTR mRNA reporter, plate reader; inhibition, % (no concentration beside the values); hit rate 0.35% among 340,000; AID 488862; in the data active = inhibition above about 52%
GDH-TPI counter-1: GDH-TPI coupled enzyme inhibition counter-screen; GDH-TPI coupled enzyme counterscreen, NADH absorbance; inhibition, % at 4.8 µM; hit rate 1.2% among 360,000; in the data active = inhibition above about 30%
PrPC surface inh: inhibitors of human cell surface prion protein PrPC; TR-FRET read-out; AID 720596; P04156; hit rate 0.43% among 370,000; inhibition, % at 13.8 µM; in the data active = inhibition above about 24%
BJeLR viability: kills HRASV12-expressing BJeLR cells; BJeLR (HRASV12) viability, CellTiter-Glo ATP luminescence, 48 h; inhibition, % (test concentration not listed); hit rate 0.17% among 300,000; in the data active = inhibition above about 50%
Mtb FBA inh conf: confirmation of M. tuberculosis fructose-bisphosphate aldolase inhibitors; purified M. tuberculosis FBA, fluorescence read-out; hit rate 78% among 5,600; shares compounds with Mtb FBA inh; AID 651616; inhibition, % at 1 µM
GDH-TPI counter-2: counter-screen for M. tuberculosis FBA inhibitors: GDH-TPI coupled enzyme inhibition; GDH-TPI coupled enzyme counterscreen, fluorescence; shares compounds with Mtb FBA inh; inhibition, % at 1 µM; hit rate 81% among 5,600; in the data active = inhibition above about 10%
A number is an active result; . = inactive; / = no result shown; + = active, no number. Cut-off read from the data, not from the text of the source, unless noted: active = inhibition above about 27%; inactive = the rest.

SMILES	PfHsp40 rescue	Mtb FBA inh	PrP UTR inh	GDH-TPI counter-1	PrPC surface inh	BJeLR viability	Mtb FBA inh conf	GDH-TPI counter-2
Cc1cc(=O)[nH]c2c(C)c(Cl)ccc12	/	/	/	/	/	.	/	/
CCCCCCNC(=O)C1CSCCS(=O)(=O)N1Cc1ccc(F)cc1 (stereo not given)	/	/	/	/	.	/	/	/
CC(Sc1ccccc1)C(=O)N1CCN(S(=O)(=O)c2ccccc2F)CC1 (stereo not given)	.	.	.	.	.	.	/	/
Cc1cccc(C2=NN(c3ccccc3)[C@H](CO)[C@H]2c2ccc(Cl)cc2)c1	.	55	.	.	.	/	.	.
CCc1cc(=O)oc2cc(OCC(=O)N3CCC(C(=O)O)CC3)ccc12	.	27	.	.	.	.	74	71
c1ccc(-c2ccc(-c3ccccc3)[nH]2)cc1	.	64.4	.	.	.	/	178.2	163.3
CC1(C)Cc2nc(Cl)c(C(N)=O)cc2CO1	.	.	.	.	.	.	/	/
CN(c1ccc(NC(=O)Cc2c[nH]c3ccccc23)cc1)c1ccccn1	/	/	/	/	.	/	/	/
CC1CCCCN1Cc1c(O)ccc2c(=O)c(-c3ccccc3)coc12 (stereo not given)	.	66	.	.	.	.	77	57
CCCCCNc1nc2sc3c(c2c(=O)n1-c1cccc(Cl)c1)CCN(C)C3	.	52	.	.	.	.	109	89
O=C(NCc1cccnc1)c1ccc2c(c1)N(Cc1ccccc1)CCS2	.	76	.	.	.	.	163	124
Cc1cc(=O)oc2c(C)c(OCC(=O)N3CCN(C(=O)C4COc5ccccc5O4)CC3)ccc12 (stereo not given)	.	32	.	.	.	.	136	118
COC(=O)c1ccc(CNC(=O)COC(=O)CCC2CCCC2)cc1	.	.	.	.	.	.	/	/
Cn1c(=O)c2cc(NC(=S)NC3CCCCC3)ccc2n1Cc1ccc(F)cc1	/	.	/	.	.	/	/	/
COC(=O)c1oc2ccccc2c1N	.	.	.	.	.	.	/	/
N#CC1=C(O)CCCn2c1nc1ccccc1c2=O	.	.	.	.	.	.	/	/
CC1(c2ccc3ccccc3c2)NC(=O)N(CC(=O)N2CCC(C(N)=O)CC2)C1=O (stereo not given)	.	54.4	.	.	.	.	95.8	63.4
COc1cc2ccccc2cc1C(=O)Nc1nccs1	.	.	.	.	.	.	/	/
FC(F)(F)c1ccc(Sc2nnc(-c3cccs3)n2CC2CCCO2)nc1 (stereo not given)	.	83	.	.	.	.	99	69
O=C(NC1CC1)c1ccc2c(c1)N(Cc1ccc(Cl)cc1)CCS2	.	106	.	.	.	.	54	48
C=CCOC/C=C/C#CCN(Cc1ccc(OC)cc1OC)C(=O)Nc1ccccc1	/	/	/	/	.	/	/	/
C=CCCC(=O)N[C@H]1CC[C@@]23CCCN2C(=O)CCC[C@H]3[C@H]1C	/	/	/	/	.	/	/	/
Cc1nc2c(c(C)nn2-c2ccccc2)c(C)c1CCC(=O)Nc1ccc(CN2CCCC2)cc1	.	30.5	.	.	.	.	65.8	48.9
O=C(CSc1nnc(-c2cnccn2)n1-c1ccccc1)Nc1ccc2c(c1)OCCO2	/	/	/	/	.	/	/	/
CN(C(=O)CCn1nnc(-c2cccs2)n1)C1CCCCC1	/	/	/	/	.	/	/	/
SMILES	PfHsp40 rescue	Mtb FBA inh	PrP UTR inh	GDH-TPI counter-1	PrPC surface inh	BJeLR viability	Mtb FBA inh conf	GDH-TPI counter-2
COc1ccc2oc(C(=O)OCC(=O)N(C)C3CCS(=O)(=O)C3)c(C)c2c1 (stereo not given)	.	45	.	.	.	.	73	53
O=C(NNC(=O)c1cc(-c2ccco2)nc2ccccc12)c1ccccc1	.	49.9	.	.	.	.	67.8	60.7
CCO[C@H]1c2c(ccc3ccc(=O)oc23)OC(C)(C)[C@@H]1O	.	59.2	.	.	.	/	136.6	95.7
Cc1cc(N)n(-c2ccc(Cl)cc2)n1	.	.	.	.	.	.	/	/
CCOC(=O)[C@@]12CN(C(=O)OC(C)(C)C)CC=C1N(Cc1ccc(OC)cc1)C(=O)[C@H]2CC(=O)N1CCCCC1	/	/	/	/	.	/	/	/
O=c1nc(-c2ccccc2Cl)c2cc(F)ccc2[nH]1	.	53.1	.	.	.	.	52.6	46.2
CCc1cc(=O)oc2c(C)c(OCC(=O)N3CCC(C(=O)O)CC3)ccc12	.	38	.	.	.	.	.	.
CCCCOc1ccc(C(=O)NC2CCCCN(CC)C2=O)cc1 (stereo not given)	/	/	/	/	.	/	/	/
CO[C@H]1CN(C)C(=O)c2ccc(NC(=O)c3ccc4c(c3)OCO4)cc2OC[C@H](C)N(CC2CC2)C[C@@H]1C	/	/	/	/	.	/	/	/
COc1ccc2nc3oc(C(=O)N4CCC(C(N)=O)CC4)cc3cc2c1	.	98	.	.	.	.	+	154
Nc1c(C(=O)NCc2ccc(F)cc2)c2nc3ccccc3nc2n1CCCN1CCOCC1	.	47.9	.	.	.	.	+	+
COc1ccc(-c2c(-c3cc(OC)cc(OC)c3)n(C)c3ccc(-c4ccc(S(N)(=O)=O)cc4)cc23)cc1	.	53.9	.	.	.	/	53.0	46.9
Cc1ccc(NC(=O)c2ccc3nsnc3c2)c(Cl)c1	.	.	.	.	.	.	/	/
COC(=O)[C@]12C[C@H](CC(=O)NCc3cccs3)C(=O)N(CCc3ccc(OC)c(OC)c3)C1=C[C@H](C1CCCC1)O[C@@H]2C	/	/	/	/	.	/	/	/
COc1cccc(-c2cc(C(F)(F)F)n3ncc(C(=O)O)c3n2)c1	.	.	.	.	.	.	/	/
Cc1csc2ncc(C(=O)NC(C)c3ccccc3)c(=O)n12 (stereo not given)	.	63	.	.	.	.	199	159
CN(C)S(=O)(=O)n1cc(/C=C(\NC(=O)c2ccccc2F)C(=O)N2CCOCC2)c2ccccc21	.	.	.	.	.	.	/	/
O=C(O)CCN1C(=O)C2CCCCC2C1=O (stereo not given)	.	46.2	.	.	.	.	+	192.9
N#Cc1nc(-c2ccccc2F)oc1NCCN1CCOCC1	.	35.8	.	.	.	.	83.8	80.6
COc1ccc(CCNC(=O)C2CCN(C(=O)c3ccccc3C)CC2)cc1	/	49	.	.	.	.	.	.
COC(=O)[C@]12C[C@H](CC(=O)N3CCN(C(=O)C4CC4)CC3)C(=O)N(Cc3ccco3)C1=C[C@H](C(C)C)O[C@@H]2C1CC1	/	/	/	/	.	/	/	/
Cc1cc(=O)oc2c3c(ccc12)OC/C3=N/N	.	94.4	.	.	.	.	+	+

High-throughput results: PubChem BioAssay, several laboratories
